From PubChem BioAssay (NCATS)
Records with an inconclusive call do not appear. The source made the active and inactive calls. The call rests on the fitted dose curve; in most records, active means well fitted inhibition curve with a large enough effect; inconclusive means small, poorly fitted or top-dose-only effect; inactive means flat fitted curve, though single readings scatter.

What was measured:
Assay in all cases: qHTS profiling for inhibitors of Plasmodium falciparum proliferation (AID 504749); further: nearly all actives have a fitted effect of over 60% in size
Conditions in all cases: P. falciparum in erythrocytes, SYBR Green DNA, 72 h; series mostly up to 12.8 µM
CP265 = system: CP265
Outline: (§1)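 Parasite proliferation within erythrocytes, 72 h exposure. Endpoint: SYBR Green I fluorescence after overnight lysis at room temperature. Controls: 0.29 uM artemisinin, DMSO.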

CP268 = system: CP268
Outline: as §1

CP269 = system: CP269
Outline: as §1

CP286 = system: CP286
Outline: as §1

CP291 = system: CP291
Outline: as §1

CP297 = system: CP297
Outline: as §1

CP305 = system: CP305
Outline: as §1

CP315 = system: CP315
Outline: as §1

CP325 = system: CP325
Outline: as §1

CP329 = system: CP329
Outline: as §1

CP335 = system: CP335
Outline: as §1

DFO2036 = system: DFO2036
Outline: as §1

DIV14 = system: DIV14
Outline: as §1

DIV17 = system: DIV17
Outline: as §1

DIV30 = system: DIV30
Outline: as §1

Dd2 = system: Dd2
Outline: as §1

ECU = system: ECU
Outline: as §1

FAB9 = system: FAB9
Outline: as §1

GB4 = system: GB4
Outline: as §1

HB3 = system: HB3
Outline: as §1

ICS = system: ICS
Outline: as §1

JCK = system: JCK
Outline: as §1

N140 = system: N140
Outline: as §1

P93_24 = system: P93_24
Outline: as §1

P94_40 = system: P94_40
Outline: as §1

PAD = system: PAD
Outline: as §1

PC15 = system: PC15
Outline: as §1

PC26 = system: PC26
Outline: as §1

PC49 = system: PC49
Outline: as §1

SC27B = system: SC27B
Outline: as §1

TAB109 = system: TAB109
Outline: as §1

TAB113 = system: TAB113
Outline: as §1

TAB165 = system: TAB165
Outline: as §1

W2 = system: W2
Outline: as §1

Measured: Potency
Potency means the concentration at half of the fitted maximal effect.

COc1cc(N[C@@H](C)CCCN)c2ncccc2c1
active: CP265 2000 nM | CP268 1610 nM | CP269 1810 nM | CP286 891 nM | CP291 1810 nM | CP297 3610 nM | CP305 1810 nM | CP315 5730 nM | CP325 2030 nM | CP329 3610 nM | CP335 4050 nM | DFO2036 3550 nM | DIV14 572 nM | DIV17 642 nM | DIV30 2030 nM | Dd2 1410 nM | ECU 1000 nM | FAB9 891 nM | GB4 809 nM | HB3 2240 nM | ICS 708 nM | JCK 3980 nM | N140 2820 nM | P93_24 1000 nM | P94_40 1410 nM | PAD 891 nM | PC15 1000 nM | PC26 2280 nM | PC49 2240 nM | SC27B 2000 nM | TAB109 1780 nM | TAB113 1410 nM | TAB165 891 nM | W2 2030 nM
